Rows were chosen to be rich in hits. Some 0.71% of all compounds tested hit in one or more screens of this group.
GALK inhibitor = qHTS Assay for Inhibitors of Human Galactokinase (GALK). P51570. Purified GALK, Kinase-Glo residual ATP luminescence. Potency, µM (doses to about 57.5 µM), hits mostly inhibitors. 270,000 tested, 0.007% active. AID 1868, 2009
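Quantitative HTS: GALK 5 nM, ATP 35 uM, galactose 100 uM, 1 h room temperature, then luciferase-based ATP detection.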
USP1-UAF1 inh = Inhibitors of USP1/UAF1: Primary Screen | Ubiquitin carboxyl-terminal hydrolase 1 (Homo sapiens), O94782 | recombinant USP1/UAF1, Ub-Rhodamine cleavage fluorescence | Potency, µM (titrated, usually from 57.1 µM), hits mostly inhibitors | 390,000 tested, 0.23% active; note: nearly all actives have a fitted effect of over 60% in size
Target sequence (O94782 whole entry, looked up): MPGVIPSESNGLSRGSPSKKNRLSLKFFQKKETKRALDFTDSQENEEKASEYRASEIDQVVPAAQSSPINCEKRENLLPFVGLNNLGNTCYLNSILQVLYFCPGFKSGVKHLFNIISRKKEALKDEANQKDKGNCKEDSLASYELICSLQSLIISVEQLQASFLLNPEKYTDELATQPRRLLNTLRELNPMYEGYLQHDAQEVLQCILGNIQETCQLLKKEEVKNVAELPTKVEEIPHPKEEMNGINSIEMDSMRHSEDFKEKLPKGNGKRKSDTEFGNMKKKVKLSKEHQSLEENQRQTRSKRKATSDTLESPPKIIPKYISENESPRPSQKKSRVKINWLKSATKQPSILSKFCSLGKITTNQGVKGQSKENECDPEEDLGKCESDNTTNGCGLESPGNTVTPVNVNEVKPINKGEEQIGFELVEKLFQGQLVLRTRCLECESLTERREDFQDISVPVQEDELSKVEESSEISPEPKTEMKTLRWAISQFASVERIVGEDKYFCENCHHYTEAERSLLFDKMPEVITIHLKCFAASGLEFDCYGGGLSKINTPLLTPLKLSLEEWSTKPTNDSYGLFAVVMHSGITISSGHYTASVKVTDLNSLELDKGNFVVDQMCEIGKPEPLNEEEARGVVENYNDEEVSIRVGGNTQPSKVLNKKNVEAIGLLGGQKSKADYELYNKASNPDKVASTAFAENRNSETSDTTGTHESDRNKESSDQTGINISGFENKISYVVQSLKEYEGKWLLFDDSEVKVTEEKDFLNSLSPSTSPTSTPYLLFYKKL
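USP1/UAF1 complex (1 nM) preincubated 15 min at room temperature with compound, then Ub-Rho substrate (150 nM final) added. Kinetic fluorescence at 480/540 nm over 6 reads at 60 s intervals; 50 mM HEPES pH 7.8, 0.5 mM EDTA, 0.1 mg/ml BSA, 1 mM TCEP, 0.01% Tween-20.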
USP2a block = qHTS Assay for Inhibitors of Ubiquitin-specific Protease USP2a Using CHOP2 as the Reporter; Ubiquitin carboxyl-terminal hydrolase 2 (Homo sapiens), O75604; USP2 core, Ub-CHOP2 coupled fluorogenic reporter, 485/531; Potency, µM (highest dose often 38.3 µM), usual class: inhibitors; 330,000 tested, 0.01% active; AID 463254, 2010
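USP2 core (10nM final) preincubated 30min RT with compound in 20mM Tris-HCl pH 8.0, 2mM CaCl2, 2mM beta-mercaptoethanol, 0.05% CHAPS; 25nM Ub-CHOP2 plus 25nM reporter substrate added, fluorescence (Ex485/Em531) read after 60min.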
Coupling enz = qHTS Assay for Inhibitors of Fructose-1,6-bisphosphate Aldolase from Giardia Lamblia: Coupling assay counterscreen. coupling enzyme system counterscreen, AmpLite Red fluorescence. activity change, negative = inhibition, % at 58.2 µM, hits read low. 290,000 tested, 0.67% active. AID 2472, 2010; in the data active = activity change below about -30%
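Compounds tested against the coupling enzymes alone at 57.5 uM final; readout was AmpLite Red fluorescence (525/598 nm) after 20 min at RT.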
PI4K2A block = qHTS for small molecular inhibitors of PI4K2A; purified PI4K2A, ADP-Glo luminescence, 1 h; hits give low values; activity change, negative = inhibition, % at 76.9 µM; 420,000 tested, 0.13% active; Phosphatidylinositol 4-kinase type 2-alpha (Homo sapiens), Q9BTU6; in the data active = activity change below about -50%; inconclusive = mostly about -30% to -49%
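PI4K2A activity was measured by ADP-Glo luminescence: enzyme (4 ug/mL stock) and phosphatidylinositol (1.2 mM stock) in Tris pH 7.5/MgCl2/EGTA/Triton X-100 buffer were reacted with ATP (300 microM stock) for one hour at ambient temperature.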
Eya2 phos inh = qHTS Assay for Inhibitors of the Phosphatase Activity of Eya2 | Protein phosphatase EYA2 (Homo sapiens), O00167 | recombinant Eya2, OMFP fluorescence dephosphorylation (OMFP is methylfluorescein phosphate) | Potency, µM (series often up to 76.9 µM), usual class: inhibitors | 330,000 tested, 0.006% active | AID 488837, 2010
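Eya2 (0.2 uM) preincubated 10 min at ambient with compound, then OMFP substrate added at 50 uM; 10 min reaction in 50 mM HEPES pH 7.5, 50 mM NaCl, 5 uM MgCl2, 0.05% BSA, 1 mM DTT. Fluorescence read at Ex 485/Em 525 nm.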
Hits are given with their value; - = inactive; ? = inconclusive; . = not tested or not shown; ! = not confirmed by another sample. Unless noted, calls come from the whole dose curve; as a rule, active = well fitted curve in the direction sought with a large enough effect; inconclusive = small, poorly fitted or top-dose-only effect, or another doubt; inactive = no such curve, though single readings can be large; an effect the other way counts as inactive or inconclusive.

SMILES	GALK inhibitor	USP1-UAF1 inh	USP2a block	Coupling enz	PI4K2A block	Eya2 phos inh
CCCCCCCCCCCC[N+](C)(C)Cc1ccccc1	.	.	.	.	-	.
O=C(CSc1nnc(-c2ccco2)c(-c2ccco2)n1)Nc1ccccc1	-	-	-	-30.3	-	-
COc1ccc(-c2csc(N(CCCN(C)C)C(=O)c3ccccc3C)n2)cc1	-	-	-	-	-	50.1µM
CCOc1ccccc1C=C1CCc2ccccc2C1=O	.	-	.	.	-	.
O=C(Oc1ccc[nH]c1=O)c1ccc(F)cc1	.	-	.	.	-	.
COc1ccc(-c2cc(C(=O)OCC(=O)c3cccc([N+](=O)[O-])c3)c3cc(C)ccc3n2)cc1	-	-	-	-	-	-
COc1ccc2c(c1)CC/C(=C/c1ccco1)C2=O	.	-	-	-	-	-
N=C1/C(=C\c2coc3ccccc3c2=O)C(=O)N=C2SC=CN12	-	28µM	?	-	-	-
Nc1c(I)cc(I)c(C(=O)N(CCC(=O)O)c2ccccc2)c1I	.	.	.	.	-	.
Cc1c(C)c2c(c(C)c1O)CC[C@@](C)(C(=O)O)O2	.	.	.	-34.1	.	.
c1ccc(-n2cnc3cc(NCc4ccncc4)ccc32)cc1	-	-	-	-42.1	-	-
CN(C)c1cncc(C(=O)O)c1	-	-	-	-55.0	-	-
Nc1ccc2cn[nH]c2c1	-	-	-	-32.2	-	-
Cc1c(C(=O)c2ccc(F)cc2F)c2ccccn2c1CCc1ccccn1	.	?	.	.	-	.
Cc1nc(-c2ccc(Cl)cc2)sc1CCNC(=O)C(=O)Nc1ccccc1C#N	.	-	.	.	-	.
O=C1Cc2ccccc2Sc2c(OCCN3CCCCC3)cccc21	-	-	-	-50.5	-	-
O=C1C(=Cc2ccccc2Cl)CCc2ccccc21	.	.	.	.	-78.4	.
CC(C)C1=CC(=Nc2ccc(S(N)(=O)=O)cc2)C=C(C(C)C)C1=O	-	-	-	-43.1	-	-
Cn1c(=O)cc(OCCCC(=O)Nc2cc(C(F)(F)F)ccn2)c2ccccc21	.	.	.	.	-	.
COc1cc(Nc2c(C#N)cnc3cc(OCCCN4CCN(C)CC4)c(OC)cc23)c(Cl)cc1Cl	.	.	.	.	-	.
COc1ccc(/C=C2\CCCc3c2nc2ccccc2c3C(=O)O)cc1OC	-	.	?	-32.8	.	?
CCCCCCC1=Cc2cc(OC)c(OC)cc2C(C(C(C)=O)C(=O)OCC)O1 (centres undefined)	.	.	.	-	.	.
Cc1nc2ccc(S(=O)(=O)NCC(=O)N(C)Cc3ccc(F)cc3)cc2s1	.	.	.	.	-	.
COc1ccc2c(c1)CCc1cn3nc(C)cc3nc1-2	-	-	-	-45.5	-	-
CC1CCN(c2ccc(C(=O)O)cc2NS(=O)(=O)c2cccc3cccnc23)CC1	.	.	.	.	-	.
SMILES	GALK inhibitor	USP1-UAF1 inh	USP2a block	Coupling enz	PI4K2A block	Eya2 phos inh
COC(=O)CCC(=O)OC1(C)C(=O)C2=CN(CCc3ccccn3)C(c3ccc(OC)cc3)=CC2=C(Br)C1=O (centres undefined)	.	?	.	-	-	.
CCOc1ccc(Nc2cc(=O)[nH]c(=O)[nH]2)cc1	-	-	-	-	-	-
O=C(CSc1nc2cc(Cl)c(Cl)cc2[nH]1)c1ccc2c(c1)OCO2	-	-	-	-	-	-
CCOC(=O)c1ccc(Nc2cnc3ccccc3n2)cc1	-	-	-	-	-	-
Cc1c[nH]c2cccc(OCC(O)CNC(C)(C)C)c12 (centres undefined)	-	-	-	-35.2	-	-
CCCC(=O)NC(=S)N1CCN(c2ccc([N+](=O)[O-])cc2)CC1	-	-	-	-31.7	-	-
CSCC[C@H](NC(=O)[C@H](CCC(N)=O)NC(=O)[C@H](CCCCN)NC(=O)[C@H](CCCNC(=N)N)NC(=O)[C@H](Cc1ccc(O)cc1)NC(=O)[C@H](CCCNC(=N)N)NC(=O)[C@H](CO)NC(=O)[C@H](Cc1ccc(O)cc1)NC(=O)[C@H](CO)NC(=O)[C@H](CC(=O)O)NC(=O)[C@@H](NC(=O)[C@@H](N)Cc1ccccc1)[C@@H](C)O)C(=O)N[C@@H](C)C(=O)N[C@H](C(=O)N[C@@H](CCCCN)C(=O)N[C@@H](CCCCN)C(=O)N[C@@H](Cc1ccc(O)cc1)C(=O)N[C@@H](CC(C)C)C(=O)N[C@@H](C)C(=O)N[C@@H](C)C(=O)N[C@H](C(=O)N[C@@H](CC(C)C)C(=O)NCC(=O)N[C@@H](CCCCN)C(=O)N[C@@H](CCCNC(=N)N)C(=O)N[C@@H](Cc1ccc(O)cc1)C(=O)N[C@@H](CCCCN)C(=O)N[C@@H](CCC(N)=O)C(=O)N[C@@H](CCCNC(=N)N)C(=O)N[C@H](C(=O)N[C@@H](CCCCN)C(=O)N[C@@H](CC(N)=O)C(=O)N[C@@H](CCCCN)C(N)=O)C(C)C)C(C)C)C(C)C	.	.	.	-	.	.
CC(NC(=O)/C(C#N)=C/c1ccc([N+](=O)[O-])o1)c1ccccc1 (centres undefined)	-	-	-	-36.1	-	-
CCC(c1ccc(O)c(O)c1)C(CC)c1ccc(O)c(O)c1 (centres undefined)	.	-	.	.	-	.
c1ccc(-n2cnc3cc(NCc4ccccn4)ccc32)cc1	-	-	-	-	-	-
CC(=O)OC[C@H]1O[C@@H](CCO/N=C2/[C@H]3O[C@@H]3[C@@H](O)[C@H]3[C@H]2CCn2c(=O)n(-c4ccccc4)c(=O)n23)C=C[C@@H]1OC(C)=O	.	.	.	-	.	.
Cc1cc2c(cc1CC(=O)c1sccc1S(=O)(=O)Nc1onc(C)c1Cl)OCO2	.	.	.	.	-	.
COC(=O)C1C(C)OC(=O)NC1c1ccccc1 (centres undefined)	.	.	.	-	.	.
CCNC(=O)[C@@H]1CCCN1C(=O)[C@H](CCCN=C(N)N)NC(=O)[C@H](CC(C)C)NC(=O)CNC(=O)[C@H](Cc1ccc(O)cc1)NC(=O)[C@H](CO)NC(=O)[C@H](Cc1c[nH]c2ccccc12)NC(=O)[C@H](Cc1cnc[nH]1)NC(=O)[C@@H]1CCC(=O)N1	.	.	.	.	-	.
O=C(Nc1ccccc1)Oc1ccc[nH]c1=O	-	?	-	-43.6	-	-
COc1ccccc1NC(=O)c1sc2nc(C)c(C(=O)Nc3ccc(C)cc3C)c(-c3ccc(C)o3)c2c1N	.	31.6µM	.	.	-	.
CC(C)(N[C@@H](Cc1c[nH]c2ccccc12)C(=O)NCC(c1ccccc1)c1ccccc1)C(=O)NC1CCCCC1	.	.	.	.	-	.
CC1CCc2cccc3c2N1c1cc(C#N)c(C#N)cc1O3 (centres undefined)	-	28µM	-	-	-	-
CC(C)Cn1c2c(c(O)c(C(=O)Nc3ccc(F)cc3)c1=O)CCCC2	-	-	-	-	-	-
Cc1ccc(NC(=O)CSc2nnc(-c3ccco3)c(-c3ccco3)n2)cc1	-	-	-	-	-	-
CCOc1ccc(OCc2cccc(C(=O)O)c2)cc1	-	-	-	-	-58.1	-
Nc1ccc2c3c(cccc13)C(=O)N(c1ccccc1)C2=O	-	?	?	-	-	?
Cc1ccc(-n2c(C)nn(Cc3ccc([N+](=O)[O-])cc3)c2=O)cc1	-	-	-	-	-	-
CC(C)C1=C2OC(N)=C(C#N)C(C#N)=C2C(C)CC1 (centres undefined)	-	?	-	-39.0	-	-
CSC1=NSC2=NC(=O)/C(=C/c3coc4ccccc4c3=O)C(=N)N12	-	25µM	?	-	-	?
O=C(O)c1cncc(Br)c1	-	-	-	-	-	?

Bioassay records as filed in PubChem.
